Results published in PubChem BioAssay (NCATS).
Records with an inconclusive call do not appear. Activity calls are given as the source filed them. Unless noted, the call rests on the fitted dose curve; in most records, active means well fitted inhibition curve with a large enough effect; inconclusive means small, poorly fitted or top-dose-only effect; inactive means flat fitted curve, though single readings scatter. Where a SMILES comes first, the peptide text is derived from it. Bridges are numbered along the chain shown (N, C = ends). [ ]: non-standard residue; d: D form. The star is where a group is joined. X1 = CCC(C)C(N)C1=NC(C(=O)*)CS1; dOrn = NCCC[C@@H](N)C(=O)O

Tests used:
[1] = qHTS drug screen for cell cycle checkpoint inhibitors in PARPi-resistant BRCA-mutant ovarian cancer cell lines. (AID 1963452; calls by dose curve); details: PEO1/OlaR viability, CellTiter-Glo luminescence, 96 h; for Z-AUC: stronger effect = lower value
In short: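 PEO1, PEO4 and PEO1/OlaR ovarian cancer cells, 600 per well, exposed 96 h at 37C to a dilution series. Viability read by CellTiter-Glo luminescence, normalized to DMSO and empty wells; activity summarized as Z-AUC.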

[2] = qHTS profiling for inhibitors of Plasmodium falciparum proliferation (AID 504749); further: nearly all actives have a fitted effect of over 60% in size;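 on activity, negative = inhibition: 0% = DMSO vehicle and full inhibition = artemisinin control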; details: P. falciparum in erythrocytes, SYBR Green DNA, 72 h
In short: (§1)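 Each compound contacts P. falciparum-infected red blood cells for 72 h at 37 C; lysis buffer (Tris, EDTA, saponin, Triton X, SYBR Green I) is added and fluorescence measured next morning; values normalized to controls.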

3D7 = assay: as above; details: P. falciparum in erythrocytes, SYBR Green DNA, 72 h; series mostly up to 28.7 µM
In short: as §1

7G8 = assay: as above; details: P. falciparum in erythrocytes, SYBR Green DNA, 72 h; series mostly up to 28.7 µM
In short: as §1

AA1029 = assay: as above; details: P. falciparum in erythrocytes, SYBR Green DNA, 72 h; series mostly up to 28.7 µM
In short: as §1

AS120 = assay: as above; details: P. falciparum in erythrocytes, SYBR Green DNA, 72 h; series mostly up to 28.7 µM
In short: as §1

ATS189 = assay: as above; details: P. falciparum in erythrocytes, SYBR Green DNA, 72 h; series mostly up to 28.7 µM
In short: as §1

ATS95 = assay: as above; details: P. falciparum in erythrocytes, SYBR Green DNA, 72 h; series mostly up to 28.7 µM
In short: as §1

[3] = measured here: PEO1 parental Z-AUC
[4] = at 28.7 µM (top of the series), parasite line A
[5] = at 28.7 µM (top of the series), parasite line B
Potency means the concentration at half of the fitted maximal effect.

Q: Which results are given for `COc1cc(N2CCC(O)CC2)ccc1Nc1cc(Nc2ccccc2S(=O)(=O)C(C)C)c2cc[nH]c2n1`?
A: Z-AUC [1]: 0.976 (inactive); Z-AUC [1, 3]: 1.41; Z-AUC ([1]; measured here: PEO4 Z-AUC): 0.959

Q: For `Nc1ccn([C@@H]2C(F)=C(CO)[C@@H](O)[C@H]2O)c(=O)n1`, which Z-AUC [1] is on record?
A: 0.41 (inactive)

Q: What about the Z-AUC [1, 3] of the same compound?
A: -0.156

Q: And the Z-AUC ([1]; measured here: PEO4 Z-AUC)?
A: -0.408

Q: What does the source list for `OCc1ccccc1O[C@@H]1O[C@H](CO)[C@@H](O)[C@H](O)[C@H]1O`?
A: Z-AUC [1]: 1.58 (inactive); Z-AUC [1, 3]: 1.17; Z-AUC ([1]; measured here: PEO4 Z-AUC): 0.966

Q: With `NC1CCC(N[C@@H]2C[C@H]2c2ccccc2)CC1` (stereo partly drawn) as the compound, how does the Z-AUC [1] read?
A: -1.43 (inactive)

Q: What about the Z-AUC [1, 3] of the same compound?
A: -0.571

Q: And the Z-AUC ([1]; measured here: PEO4 Z-AUC)?
A: -0.668

Q: What does the source list for `O=C(Nc1cccnn1)N1CCC(=Cc2cccc(Oc3ccc(C(F)(F)F)cn3)c2)CC1`?
A: Z-AUC [1]: -0.753 (inactive); Z-AUC [1, 3]: -0.539; Z-AUC ([1]; measured here: PEO4 Z-AUC): -0.803

Q: With `NS(=O)(=O)OC[C@@H]1C[C@@H](n2ccc3c(N[C@H]4CCc5ccccc54)ncnc32)C[C@@H]1O` as the compound, how does the Potency [1] read?
A: 347 nM (active)

Q: What about the Z-AUC [1, 3] of the same compound?
A: -1.6

Q: What about the Z-AUC ([1]; measured here: PEO4 Z-AUC) of the same compound?
A: -1.88

Q: Which Z-AUC [1] does the source give for `O=C(c1ccc(NS(=O)(=O)c2cccc3cccnc23)cc1)N1CCN(CC2CC2)CC1` here?
A: -0.157 (inactive)

Q: What about the Z-AUC [1, 3] of the same compound?
A: -0.299

Q: What about the Z-AUC ([1]; measured here: PEO4 Z-AUC) of the same compound?
A: -0.11

Q: What does the source list for `COc1ccc2cc(OCC3(C(=O)O)CN(C(=O)c4ccc(F)cc4)C3)ccc2c1`?
A: Z-AUC [1]: -0.285 (inactive); Z-AUC [1, 3]: -0.144; Z-AUC ([1]; measured here: PEO4 Z-AUC): 0.261

Q: For `IC(I)I`, which activity, negative = inhibition [2, 4] is on record?
A: 0.888% (inactive)

Q: And the activity, negative = inhibition [2, 5]?
A: 2.57% (inactive)

Q: And the Potency (3D7)?
A: inactive

Q: And the Potency (7G8)?
A: inactive

Q: And the Potency (AA1029)?
A: inactive

Q: And the Potency (AS120)?
A: inactive

Q: What about the Potency (ATS189) of the same compound?
A: inactive

Q: And the Potency (ATS95)?
A: inactive

Q: Which results are given for `O=S(=O)(O)c1ccc2c(N=Nc3ccc(S(=O)(=O)O)c4ccccc34)c(O)c(S(=O)(=O)O)cc2c1`?
A: activity, negative = inhibition [2, 4]: -19.8% (inactive); activity, negative = inhibition [2, 5]: -30% (inactive); Potency (3D7): inactive; Potency (7G8): inactive; Potency (AA1029): inactive; Potency (AS120): inactive; Potency (ATS189): inactive

Q: What does the source list for `CCN(CC)Cc1cc(Nc2ccnc3cc(Cl)ccc23)ccc1O`?
A: Potency ([2]; parasite line A): 35.5 nM (active); Potency ([2]; parasite line B): 39.8 nM (active); Potency (3D7): 28.2 nM (active); Potency (7G8): 35.5 nM (active); Potency (AA1029): 63.1 nM (active); Potency (AS120): 44.7 nM (active); Potency (ATS189): 141 nM (active); Potency (ATS95): 63.1 nM (active)

Q: Which Z-AUC [1] does the source give for `CCC(C)C(N)C1=NC(C(=O)N[C@@H](CC(C)C)C(=O)N[C@H](CCC(=O)O)C(=O)N[C@H](C(=O)N[C@H]2CCCCNC(=O)[C@H](CC(N)=O)NC(=O)[C@@H](CC(=O)O)NC(=O)[C@H](Cc3cnc[nH]3)NC(=O)[C@@H](Cc3ccccc3)NC(=O)[C@H]([C@@H](C)CC)NC(=O)[C@@H](CCCN)NC2=O)[C@@H](C)CC)CS1` (stereo partly drawn) (X1-L[dE]IK[dOrn]I[dF]H[dD]N; lactam 4-C) here?
A: 0.134 (inactive)

Q: What about the Z-AUC [1, 3] of the same compound?
A: 1.01

Q: What about the Z-AUC ([1]; measured here: PEO4 Z-AUC) of the same compound?
A: 0.703

Q: Which results are given for `Cc1nn(C)c(COc2ccc(N3CCN(S(=O)(=O)N(C)C)CC3)cc2)c1-c1cccc2c(CCCOc3cccc4ccccc34)c(C(=O)O)n(CCN3CCOCC3)c12`?
A: Z-AUC [1]: 0.0442 (inactive); Z-AUC [1, 3]: 0.77; Z-AUC ([1]; measured here: PEO4 Z-AUC): 0.53

Q: For `Cc1cc(Nc2ncc(Cl)c(Nc3ccccc3S(=O)(=O)C(C)C)n2)c(OC(C)C)cc1C1CCNCC1`, which Z-AUC [1] is on record?
A: -1.77 (inactive)

Q: And the Z-AUC [1, 3]?
A: -0.797

Q: What about the Z-AUC ([1]; measured here: PEO4 Z-AUC) of the same compound?
A: -0.548

Q: For `COc1cc(N2CCC(N(C)C)CC2)ccc1Nc1ncc(Cl)c(Nc2ccccc2P(C)(C)=O)n1`, which Potency [1] is on record?
A: 436 nM (active)

Q: What about the Z-AUC [1, 3] of the same compound?
A: -1.75

Q: And the Z-AUC ([1]; measured here: PEO4 Z-AUC)?
A: -1.64

Q: What does the source list for `CC(C)(O)CNc1nc(Nc2ccnc(C(F)(F)F)c2)nc(-c2cccc(C(F)(F)F)n2)n1`?
A: Z-AUC [1]: 0.352 (inactive); Z-AUC [1, 3]: 0.62; Z-AUC ([1]; measured here: PEO4 Z-AUC): 0.79

Q: Which Potency ([2]; parasite line A) does the source give for `COc1cc(-c2ccc(-[n+]3nc(-c4ccccc4)nn3-c3ccc([N+](=O)[O-])cc3)c(OC)c2)ccc1-[n+]1nc(-c2ccccc2)nn1-c1ccc([N+](=O)[O-])cc1` here?
A: 10000 nM (active)

Q: What about the Potency ([2]; parasite line B) of the same compound?
A: 11200 nM (active)

Q: What about the Potency (3D7) of the same compound?
A: 11200 nM (active)

Q: And the Potency (7G8)?
A: 11200 nM (active)

Q: What about the Potency (AA1029) of the same compound?
A: 11200 nM (active)

Q: For `CC[N+](C)(C)Cc1ccccc1Br`, which activity, negative = inhibition ([2]; at 12.8 µM (top of the series), parasite line A) is on record?
A: 3.25% (inactive)

Q: And the activity, negative = inhibition ([2]; at 12.8 µM (top of the series), parasite line B)?
A: 6.79% (inactive)

Q: What about the Potency (3D7) of the same compound?
A: inactive

Q: And the Potency (7G8)?
A: inactive

Q: What about the Potency (AA1029) of the same compound?
A: inactive

Q: What about the Potency (AS120) of the same compound?
A: inactive

Q: What about the Potency (ATS189) of the same compound?
A: inactive

Q: What about the Potency (ATS95) of the same compound?
A: inactive

Q: What does the source list for `CCOC(C)=O`?
A: activity, negative = inhibition [2, 4]: 0.182% (inactive); activity, negative = inhibition [2, 5]: 7.53% (inactive); Potency (3D7): inactive; Potency (7G8): inactive; Potency (AA1029): inactive; Potency (AS120): inactive; Potency (ATS189): inactive; Potency (ATS95): inactive

Q: Which results are given for `CC1=C(/C=C/C(C)=C/C=C/C(C)=C/C=C/C=C(C)/C=C/C=C(C)/C=C/C2=C(C)C(=O)CCC2(C)C)C(C)(C)CCC1=O`?
A: activity, negative = inhibition [2, 4]: -4.18% (inactive); activity, negative = inhibition [2, 5]: 4.39% (inactive); Potency (3D7): inactive; Potency (7G8): inactive; Potency (AA1029): inactive; Potency (AS120): inactive; Potency (ATS189): inactive; Potency (ATS95): inactive

Q: For `CC(C)Nc1cc(-c2c[nH]c(C(=O)N[C@H](CO)c3cccc(Cl)c3)c2)c(Cl)cn1`, which Potency [1] is on record?
A: 8710 nM (active)

Q: What about the Z-AUC [1, 3] of the same compound?
A: -1.89

Q: What about the Z-AUC ([1]; measured here: PEO4 Z-AUC) of the same compound?
A: -1.82

Q: Which Z-AUC [1] does the source give for `C[C@@H]1CCN(C(=O)CC#N)C[C@@H]1N(C)c1ncnc2[nH]ccc12` here?
A: 1.14 (inactive)

Q: And the Z-AUC [1, 3]?
A: 0.765

Q: What about the Z-AUC ([1]; measured here: PEO4 Z-AUC) of the same compound?
A: 1.24

Q: For `NCc1ccc(OCCCc2sc(-c3ccc4c(c3)/C(=N/Nc3nc5ccccc5s3)CCC4)nc2C(=O)O)cc1`, which Z-AUC [1] is on record?
A: 1.02 (inactive)

Q: And the Z-AUC [1, 3]?
A: 1.09

Q: What about the Z-AUC ([1]; measured here: PEO4 Z-AUC) of the same compound?
A: 0.501

Q: With `CCOC(=O)c1ccnc(CNCC(=O)N(CC)CCN(C)C)c1` as the compound, how does the Z-AUC [1] read?
A: 1.38 (inactive)

Q: What about the Z-AUC [1, 3] of the same compound?
A: 0.751

Q: What about the Z-AUC ([1]; measured here: PEO4 Z-AUC) of the same compound?
A: 0.779

Q: With `CON(C)C(=O)N1N=C(c2cc(F)ccc2F)S[C@@]1(CCCN)c1ccccc1` as the compound, how does the Potency [1] read?
A: 8.7 nM (active)

Q: What about the Z-AUC [1, 3] of the same compound?
A: -2.66

Q: What about the Z-AUC ([1]; measured here: PEO4 Z-AUC) of the same compound?
A: -2.54

Q: What does the source list for `C=C1CC[C@@H]2[C@](C)(CO)[C@H](O)CC[C@@]2(C)[C@@H]1C/C=C1/C(=O)OC[C@H]1O`?
A: Z-AUC [1]: 0.643 (inactive); Z-AUC [1, 3]: -0.159; Z-AUC ([1]; measured here: PEO4 Z-AUC): 0.023

Q: With `CCOc1cc2ncc(C#N)c(Nc3ccc(OCc4ccccn4)c(Cl)c3)c2cc1NC(=O)/C=C/CN(C)C` as the compound, how does the Z-AUC [1] read?
A: 0.57 (inactive)

Q: What about the Z-AUC [1, 3] of the same compound?
A: 0.366

Q: What about the Z-AUC ([1]; measured here: PEO4 Z-AUC) of the same compound?
A: -0.0482

Q: Which results are given for `CN(C)c1cccc(-c2c3c(=O)n(-c4ccccc4Cl)[nH]c3cc(=O)n2C)c1`?
A: Z-AUC [1]: -0.625 (inactive); Z-AUC [1, 3]: -0.313; Z-AUC ([1]; measured here: PEO4 Z-AUC): -0.353

Q: Which Z-AUC [1] does the source give for `OC[C@H]1O[C@@H](n2cnc3c2NC=NC[C@H]3O)C[C@@H]1O` here?
A: -0.043 (inactive)

Q: What about the Z-AUC [1, 3] of the same compound?
A: 0.0818

Q: And the Z-AUC ([1]; measured here: PEO4 Z-AUC)?
A: 0.0721
